Assay results: the supplement of paper PMC12340641
Counter-ions that a name gives are not always drawn.

What was measured:
[1] = molecular target: IKZF1 (dCK*-IKZF1 fusion in HEK293FT) (UniProt Q13422); assay: inhibition of IKZF1 HTRF signal (DMSO = 0%, pomalidomide 10 uM = 100%); higher = lower IKZF1 protein level; conditions: compound concentration: 5 uM, overnight (~20 h)
How it was run: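 For percent inhibition of IKZF1 signal, each plate was normalised to vehicle and to a reference degrader. Cells were HEK293FT stably expressing an IKZF1 fusion, plated at 2000/well in 384-well format and treated overnight at 37 °C with 5 μM compound, one well each. Lysates were probed overnight with a commercial HTRF total-IKZF1 antibody kit, with the 665/620 nm ratio background-subtracted and vehicle and degrader fixed at 0% and 100%.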

HEK293FT dCK*-only = assay: relative growth in counter assay (no AraC = 100%, AraC + DMSO = 0%); higher = more growth rescue independent of IKZF1; conditions: compound concentration: 5 uM; AraC concentration: 0.3 uM; overnight pretreatment + 4 days AraC
How it was run: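 HEK293FT cells carrying only an engineered kinase construct were plated at 300 per well (384-well) and given 5 μM compound 2 h later. Following overnight at 37 °C, a nucleoside suicide substrate (0.3 μM) plus medium was added for 4 days. Hoechst 33342-stained nuclei were imaged and counted on day 5, with 100% assigned to wells without suicide substrate and 0% to substrate plus vehicle on each plate.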

HEK293FT dCK*-IKZF1 = assay: relative growth recovery (pomalidomide 10 uM = 100%, DMSO = 0%); higher = more growth rescue (IKZF1 fusion degradation); conditions: compound concentration: 5 uM; AraC concentration: 0.3 uM; overnight pretreatment + 4 days AraC
How it was run: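 HEK293FT cells stably expressing a dCK*-IKZF1 fusion (300/well, 384-well) received 5 μM compound 2 h after seeding. After overnight at 37 °C they received a nucleoside suicide substrate at 0.3 μM plus medium for 4 days. On day 5, Hoechst 33342-stained nuclei were counted by whole-well imaging. Growth recovery was normalised per plate to a reference degrader (100%) and vehicle (0%); values are means of duplicates run on different days.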

IKZF1 (dCK*-IKZF1 fusion in HEK293FT), sequence (Q13422 whole entry, looked up, the tested form may be a part): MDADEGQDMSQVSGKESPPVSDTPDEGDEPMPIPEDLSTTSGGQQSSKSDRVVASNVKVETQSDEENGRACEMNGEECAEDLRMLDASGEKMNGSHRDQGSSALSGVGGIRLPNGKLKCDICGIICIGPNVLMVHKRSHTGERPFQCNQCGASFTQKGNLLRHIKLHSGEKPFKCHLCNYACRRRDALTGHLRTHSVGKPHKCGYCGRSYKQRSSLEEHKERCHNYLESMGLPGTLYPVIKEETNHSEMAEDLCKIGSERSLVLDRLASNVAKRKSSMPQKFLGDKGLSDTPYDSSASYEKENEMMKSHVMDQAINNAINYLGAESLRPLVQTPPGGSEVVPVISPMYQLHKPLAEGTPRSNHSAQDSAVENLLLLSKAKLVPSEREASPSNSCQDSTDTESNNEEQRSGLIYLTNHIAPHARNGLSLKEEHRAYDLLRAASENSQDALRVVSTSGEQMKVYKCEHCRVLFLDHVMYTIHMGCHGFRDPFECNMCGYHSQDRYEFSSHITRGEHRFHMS

| Structure (SMILES) | inhibition of IKZF1 HTRF signal [1] | relative growth in counter assay (HEK293FT dCK*-only) | relative growth recovery (HEK293FT dCK*-IKZF1) |
| --- | --- | --- | --- |
| CN1CCCC1CCOC(C)(c1ccccc1)c1ccc(Cl)cc1 (stereo unspecified) [Clemastine fumarate] | 11% | 6.63% | 5.08% |
| C=C1C(=O)O[C@@H]2C[C@@]3(C)CCC[C@H](C)C3=C[C@H]12 [alantolactone] | -31.2% | -28% | -7.37% |
| CN(Cc1cnc2nc(N)nc(N)c2n1)c1ccc(C(=O)NC(CCC(=O)O)C(=O)O)cc1 (stereo unspecified) [Methotrexate] | -46% | -30.3% | -9.97% |
| CC(=C\c1ccc(Cl)cc1)/C(C)=N/O | -25.6% | -1.62% | -3.61% |
| OCCN1CCN(CCCN2c3ccccc3Sc3ccc(C(F)(F)F)cc32)CC1 [Fluphenazine  HCl] | -52.5% | 15.7% | 5.51% |
| NC(=S)N/N=C/c1ncccc1N [Triapine] | -21.7% | -34.8% | -13% |
| CC1(C)Oc2ccc(C#N)cc2[C@H](N(Cc2ncc[nH]2)c2ccc(Cl)cc2)[C@H]1O | -30.7% | -4.85% | 1.01% |
| CN1CCN(CCCN2c3ccccc3Sc3ccc(Cl)cc32)CC1 | -26.7% | 4.19% | 1.47% |
| CCN(CC)CCCC(C)Nc1ccnc2cc(Cl)ccc12 (stereo unspecified) | -24.3% | -29.9% | -9.51% |
| O=c1c(O)c(-c2ccc(O)c(O)c2)oc2cc(O)ccc12 [Fisetin (Fustel)] | 11.3% | -3.66% | -3.06% |
| CCCCC(CC)COc1ccc(-c2nc(-c3ccc(OC)cc3)nc(-c3ccc(OCC(CC)CCCC)cc3O)n2)c(O)c1 (stereo unspecified) | -35.1% | 12.9% | 1.75% |
| O=C2[C@]([C@]3=CC(Cl)=CC=C3OC)(F)C1=CC=C(C(F)(F)F)C=C1N2 [flindokalner] | -26.1% | -5.3% | -1.65% |
| CCCCCCCCN=c1ccn(CCCCCCCCCCn2ccc(=NCCCCCCCC)cc2)cc1 [Octenidine Dihydrochloride] | 64.7% | -35.3% | -14.7% |
| O=C1c2c(O)cccc2Cc2cccc(O)c21 | 14% | -0.62% | -0.185% |
| COc1c(C)c2c(c(O)c1C/C=C(\C)CCC(=O)O)C(=O)OC2 | -27.2% | -31.1% | -11.7% |
| COCCOC(=O)C1=C(C)NC(C)=C(C(=O)OC/C=C/c2ccccc2)C1c1cccc([N+](=O)[O-])c1 (stereo unspecified) [cilnidipine] | -8.24% | -4.05% | -0.035% |
| C/C(=C\c1csc(C)n1)[C@@H]1C[C@@H]2O[C@]2(C)CCC[C@H](C)[C@H](O)[C@@H](C)C(=O)C(C)(C)[C@@H](O)CC(=O)N1 [Ixabepilone] | -13.2% | -33.8% | -10.8% |
| COC(=O)C1=C(C)NC(C)=C(C(=O)OCC(C)C)C1c1ccccc1[N+](=O)[O-] (stereo unspecified) [Nisoldipine] | -28.1% | -8.81% | -3.19% |
| O=C(O)c1ccc(/C=C2/SC(=S)N(c3cccc(C(F)(F)F)c3)C2=O)cc1 | -26.9% | -1.87% | -0.07% |
| CC1=C(/C=C/C(C)=C/C=C/C(C)=C/C=C/C=C(C)/C=C/C=C(C)/C=C/C2=C(C)CCCC2(C)C)C(C)(C)CCC1 | -23.6% | -13.6% | -1.69% |
| Cc1cc(C2CCCCC2)n(O)c(=O)c1 [Ciclopirox] | 24.4% | -31.2% | -11.9% |
| O=C1c2ccccc2C(Cc2ccncc2)(Cc2ccncc2)c2ccccc21 | -38.8% | -4.37% | 5.88% |
| CCCCC(=O)OCC(=O)[C@]1(O)Cc2c(O)c3c(c(O)c2[C@@H](O[C@H]2C[C@H](NC(=O)C(F)(F)F)[C@H](O)[C@H](C)O2)C1)C(=O)c1c(OC)cccc1C3=O [Valrubicin] | -26.2% | -34.4% | -11.8% |
| O=C(O)C(O)Cc1ccc(O)c(O)c1 (stereo unspecified) [Sodium Danshensu] | -50.2% | 0.01% | -0.76% |
| Clc1ccc(C(Cn2ccnc2)OCc2csc3c(Cl)cccc23)c(Cl)c1 (stereo unspecified) [Sertaconazole] | -18.6% | 3.66% | 1.54% |
| O=C(Nc1ccc(C(O)(C(F)(F)F)C(F)(F)F)cc1)c1ccc(C(F)(F)F)cc1 | -28.5% | 49.3% | 53.1% |
| C[C@H](NCc1ccc(OCc2ccccc2F)cc1)C(N)=O [priralfinamide] | -24% | -0.94% | -2.81% |
